Screens from PubChem.
Shown are actives, neighbours in structure and some others; about 2.1% of the full set was active somewhere.
IDE cell activ – human IDE activators in live cells, primary screen, fluorescence polarization, HEK cells, FAbeta-B substrate; Insulin-degrading enzyme (Homo sapiens), P14735; actives 0.073% (n = 340,000); activation, % at 5.96 µM; FAbeta-B cleavage; 0% vehicle, 100% cell-free pure enzyme wells;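 active = activation above the mean of all tested compounds plus 3 SD, set per screening campaign, cut at about 17% in these data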
Target sequence (P14735 whole entry, looked up): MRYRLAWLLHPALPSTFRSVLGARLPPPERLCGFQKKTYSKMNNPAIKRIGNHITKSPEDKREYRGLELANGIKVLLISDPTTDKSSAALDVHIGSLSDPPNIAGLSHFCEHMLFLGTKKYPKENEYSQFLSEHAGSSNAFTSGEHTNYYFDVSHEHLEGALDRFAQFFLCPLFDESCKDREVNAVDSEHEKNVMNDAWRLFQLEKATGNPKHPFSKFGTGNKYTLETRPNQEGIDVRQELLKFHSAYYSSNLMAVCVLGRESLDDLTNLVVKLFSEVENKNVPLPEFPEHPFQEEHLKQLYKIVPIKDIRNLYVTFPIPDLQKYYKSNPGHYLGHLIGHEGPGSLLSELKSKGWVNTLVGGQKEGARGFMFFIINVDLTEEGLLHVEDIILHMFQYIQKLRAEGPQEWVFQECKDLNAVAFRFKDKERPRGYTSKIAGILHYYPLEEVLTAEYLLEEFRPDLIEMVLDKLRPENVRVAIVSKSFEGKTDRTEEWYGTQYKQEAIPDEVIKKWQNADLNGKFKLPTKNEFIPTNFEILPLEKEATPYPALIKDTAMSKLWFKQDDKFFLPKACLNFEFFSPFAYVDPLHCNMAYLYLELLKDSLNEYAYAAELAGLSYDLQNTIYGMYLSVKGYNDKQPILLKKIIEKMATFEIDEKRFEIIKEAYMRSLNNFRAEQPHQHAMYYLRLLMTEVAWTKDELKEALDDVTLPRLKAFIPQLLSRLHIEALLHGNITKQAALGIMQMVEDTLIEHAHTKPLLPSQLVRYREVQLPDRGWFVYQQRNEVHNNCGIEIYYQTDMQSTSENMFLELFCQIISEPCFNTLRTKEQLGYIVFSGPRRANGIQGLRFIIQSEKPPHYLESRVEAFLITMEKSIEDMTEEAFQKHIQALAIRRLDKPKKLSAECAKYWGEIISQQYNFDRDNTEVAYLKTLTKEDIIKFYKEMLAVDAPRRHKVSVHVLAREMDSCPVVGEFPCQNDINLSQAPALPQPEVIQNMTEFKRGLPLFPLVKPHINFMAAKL
IDE inh – human IDE inhibitors in live cells, primary screen, fluorescence polarization, HEK cells, FAbetaB substrate | Insulin-degrading enzyme (Homo sapiens), P14735 | actives 0.41% (n = 320,000) | FAbetaB cleavage | inhibition, % at 5.59 µM;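 active = percent inhibition above the average of all tested compounds plus 3 SD, set per screening campaign, cut at about 16% in these data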;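 note: IDE supplied by intact live HEK cells; FP after avidin binding of uncleaved biotin substrate so inhibition keeps polarization high; 0% = DMSO wells and 100% = 60 µM reference IDE inhibitor Ii1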
LANA-H2A inh – blockers of LANA interaction with H2A/H2B – biochemical, FP readout, HTS, primary screen; Protein LANA1 (Human herpesvirus 8 type P (isolate GK18)), Q9QR71; inhibition, % (no concentration beside the values); actives 0.6% (n = 320,000); cell-free LANA-H2A/H2B peptide, fluorescence polarization; in the data active = inhibition mostly above about 10%, no sharp cut-off; inactive = mostly below about 6.7%
HDAC3 inh – HDAC3 deacetylase inhibitors, primary screen, biochemical, fluorescence, cell-free homogeneous; Histone deacetylase 3 (Homo sapiens), O15379; recombinant HDAC3, fluorogenic peptide/trypsin coupled; inhibition, % at 8.3 µM; actives 0.15% (n = 320,000); in the data active = inhibition above about 26%, passing the limit was not always enough
SUMO Mot1 rescue – yeast Mot1-301 growth rescue at high temperature, primary screen, SUMOylation pathway inhibitor project, S. cerevisiae, ATP luminescence, 38.5C; S. cerevisiae Mot1-301 growth rescue; percent above DMSO median, 100 means doubled; growth rescue, % at 18.8 µM; actives 1% (n = 320,000);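 active = every valid replicate shows activation above 250% relative to neutral control wells; inactive = the rest, any valid replicate at or below 250%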;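 note: OY570 slx delta 5 strain wells were the positive control but not used for scaling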
Mot1 SUMO dose – growth restoration of Mot1-301 yeast on galactose, dose response, SUMO pathway inhibitor project, whole organism, S. cerevisiae, ATP luminescence, cherry-picked samples; growth activity, percent, % at 42 µM; 2,300 tested, under 10 active; S. cerevisiae Mot1-301 galactose growth, 24 h; -100 = growth of slx-deleted rescue strain; AID 493004, 2010; shares compounds with SUMO Mot1 rescue;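 active = Signal drops as the depositor expects, and the fitted half-maximal dose is no more than ten times the top valid tested dose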;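 note: more negative values mean stronger growth rescue toward the control strain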
* marks the source's active call; other numbers are inactive results; ? = inconclusive; . = not tested or not shown; + = active, no number.

SMILES	IDE cell activ	IDE inh	LANA-H2A inh	HDAC3 inh	SUMO Mot1 rescue	Mot1 SUMO dose
COc1ccc(Cl)cc1N(C(=O)c1ccco1)C(C(=O)NC1CCCC1)c1ccncc1 (stereo not given)	-1.8	1.6	-2.4	-4.9	407.3*	0.3
O=C(Nc1nc(-c2ccccn2)cs1)c1ccc2c(c1)OCCO2	-14.1	7.2	5.9	1.5	368.9*	-0.4
CC(=O)Nc1ccc(N2Cc3ccccc3C2)cc1	5.2	7.1	0.7	3.7	-5.4	.
COc1cc(C(c2c(C)[nH][nH]c2=O)c2c(C)[nH][nH]c2=O)cc(OC)c1OC	3.5	4.7	0.8	2.5	674.1*	0.0
CC(=O)c1cccc(CN2CCCCC2C(=O)Nc2ccc(Oc3ccccc3)nc2)c1 (stereo not given)	-6.3	-6.5	-3.1	0.1	-26.9	.
COC(=O)C1C(c2ccc(OC)c(OC)c2)NC(c2ccc(OC)c(OC)c2)C(C(=O)OC)S1(=O)=O (stereo not given)	0.5	-0.7	-2.2	-8.0	519.6*	-0.1
CC(=O)c1ccc(OC(C)C(=O)OCC(=O)NCCc2ccccc2)cc1 (stereo not given)	-2.6	-0.7	-2.8	-1.6	-3.6	.
Cc1ccc(NC2c3ncccc3C(=O)N2C2CCCCC2)cc1 (stereo not given)	-2.2	-3.9	-12.2	2.1	9.9	.
O=C(Cc1ccc(Cl)cc1)NC(=S)Nc1ccccc1N1CCOCC1	-1.1	4.7	-3.4	-7.6	814.7*	-0.1
O=C(c1cc(-c2ccc(Cl)c(Cl)c2)on1)N1CCN(c2ccccc2)CC1	0.6	4.2	2.0	-0.2	+	-0.1
Cc1ccc(NC(=O)CSc2nc(C)c(C)c(C)n2)cc1S(=O)(=O)N1CCOCC1	-7.1	2.8	3.1	1.5	-15.3	.
COC(=O)c1ccc(CNC(=O)c2ccc(S(=O)(=O)N(C)c3ccccc3OC)cc2)cc1	0.6	-1.8	-1.2	-3.4	-18.4	.
O=C(NCc1ccco1)C1CC(=O)N(c2ccc(Cl)cc2)C1 (stereo not given)	7.0	2.0	4.9	-4.7	648.3*	-0.5
COc1ccc(/C(O)=C2/C(=O)C(=O)N(CCCN3CCOCC3)C2c2ccc(C(C)C)cc2)cc1 (stereo not given)	4.0	.	-0.9	11.3	14.9	.
Nc1cc[n+](CC(=O)Nc2ccccc2)cc1	-2.6	2.2	-2.9	0.0	798.9*	1.1
O=C(c1cccnc1)N1CCCC(Nc2ccc(F)cc2)C1 (stereo not given)	1.4	-2.9	2.6	.	595.3*	-0.5
CCOc1ccc(S(=O)(=O)N2CCN(C(=O)CN3C(=O)NC4(CCCC4)C3=O)CC2)cc1	-1.7	0.7	-2.7	-1.8	666.2*	-0.5
CC(=O)c1cc2c(cc1NC(=O)CCn1cnnn1)OCO2	2.3	-0.8	-1.9	6.8	5.0	.
CC(=O)c1ccc(Nc2cc(C)nc3ccccc23)cc1	2.5	3.8	-0.3	0.9	573.5*	0.5
CNC[C@H](NC[C@@H](NCCCc1ccccc1)c1ccccc1)[C@H](C)O	4.1	0.7	1.6	-1.0	-8.2	.
CN(C(=O)COC(=O)c1c2c(nc3ccccc13)CCCC2)c1c(N)n(Cc2ccccc2)c(=O)[nH]c1=O	2.1	3.9	5.6	0.3	0.3	.
CC1(C)CC(=O)C(C(=O)c2ccccc2)C(=O)C1Cl (stereo not given)	2.8	3.8	-1.6	1.4	536.1*	-0.5
COc1cc(NC(=O)CCN2CCN(Cc3ccccc3)CC2)cc(OC)c1	6.1	1.3	5.9	0.8	695.8*	-0.3
CCCn1c(=O)c2ccccc2n2c(SCC(=O)N3CCc4ccccc4C3)nnc12	-2.6	4.4	-1.1	-1.6	433.5*	-0.4
O=C(N/N=C/c1ccco1)C1CCCC1	5.1	-0.7	3.5	3.7	-0.2	.
SMILES	IDE cell activ	IDE inh	LANA-H2A inh	HDAC3 inh	SUMO Mot1 rescue	Mot1 SUMO dose
Cc1ccccc1N1CCN(C2CCCN(C(=O)CCc3c(C)noc3C)C2)CC1 (stereo not given)	5.0	-0.9	-3.4	-3.5	382.4	.
CC1CN(c2nc3ccccc3nc2SCC(=O)Nc2cccc(C(F)(F)F)c2)CC(C)O1 (stereo not given)	1.2	3.4	3.3	-0.4	10.4	.
CCCCCCCNC(=O)C1(CC2CC(c3cccc(Br)c3)=NO2)CCN(C(=O)Cc2ccc(F)cc2)CC1 (stereo not given)	2.5	-3.4	-2.0	4.7	11.2	.
Cc1ccc(F)cc1NS(=O)(=O)c1ccc(Cl)s1	5.7	-3.1	-7.0	6.6	377.9*	0.5
COc1ccc(CCN(C)CCCC(C#N)(c2ccc(OC)c(OC)c2)C(C)C)cc1OC (stereo not given)	1.6	.	.	.	.	-0.2
COc1ccc(OC)c(S(=O)(=O)NCCCc2ccccc2)c1	8.1	-1.3	3.0	3.6	49.6	.
CC1c2cc3c(cc2CCN1CC(=O)Nc1ccccc1)OCCCO3 (stereo not given)	3.7	4.6	-6.8	4.2	653.3*	0.5
Cc1nc2nc(SCc3ccccc3)[nH]n2c(=O)c1C	4.3	.	-3.9	-0.3	4.6	.
Cc1cc(C)cc(C(=O)NC(CC(N)=O)c2ccc(NCCN3CCOCC3)c([N+](=O)[O-])c2)c1 (stereo not given)	5.2	-1.8	-3.9	2.9	644.2*	1.1
CN1C/C(=C/c2ccccc2[N+](=O)[O-])C(=O)/C(=C\c2ccccc2[N+](=O)[O-])C1	-3.3	.	.	.	.	.
COc1ccc(OC)c(S(=O)(=O)N2CCC(C(=O)NCc3cccnc3)CC2)c1	0.7	-0.8	-1.9	4.8	-18.9	.
O=C(NCc1ccccc1Cl)C1CCC(=O)N(C2CC2)C1 (stereo not given)	4.3	5.1	-4.5	-1.6	-0.4	.
CCOc1ccc(NC(=O)C2CC(=O)N3CCCN=C3S2)cc1 (stereo not given)	3.2	-1.3	3.7	-0.3	+	-0.2
O=C(Nc1cccc(-c2cccc(Cl)c2)c1)C1CCN(CC2CCOC2)CC1 (stereo not given)	3.0	2.1	2.5	2.5	194.5	.
COc1ccc(C(=O)NC(=S)Nc2ccccc2N2CCCCC2)cc1[N+](=O)[O-]	-1.1	-1.8	-2.9	0.4	-25.2	.
O=C(C1CCCC1)N1CCCC(Nc2ccc(F)cc2)C1 (stereo not given)	3.8	0.9	-0.5	2.4	1.1	.
CCOc1ccc2nc(N3CCCC(C(=O)NC4CCCC4)C3)sc2c1 (stereo not given)	-0.4	0.7	2.6	4.0	-3.0	.
CCOc1ccc(Cl)cc1S(=O)(=O)N1CCC(C(=O)NCc2cccnc2)CC1	-1.0	-3.4	1.5	-8.0	365.8*	-0.1
Cc1ccc(NC(=O)Cn2nc(C)c3ccccc3c2=O)cc1	-1.4	0.7	0.8	-4.5	368.7*	0.5
CC(C)(C)C(=O)Oc1cc(N)n(S(=O)(=O)c2ccc(F)cc2)n1	2.4	-1.2	1.1	?	11.6	.
CC(NC(=O)c1ccccc1Cl)C(=O)OCc1cn2cc(Cl)ccc2n1 (stereo not given)	0.4	-2.4	3.4	2.8	38.4	.
CN(C)c1ccc(NS(=O)(=O)c2cccc(Cl)c2)cc1	4.0	1.6	5.5	-5.7	732.8*	0.2
